Results reported in ChEMBL document CHEMBL1961873, “Compounds: GSK PKIS; Assays: Nanosyn kinase panel” (2012).
Several values for one entry are separate records, joined by “and”; a condition that tells them apart may be missing. Identical values can stand only once.

How the values were obtained:
[1] = target: MAP/microtubule affinity-regulating kinase 3 (Homo sapiens) (UniProt P27448); settings: at 1 µM;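 further: reported values are averaged percent inhibition of MARK3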
[2] = target: T1, MAP/microtubule affinity-regulating kinase 4 (Homo sapiens) (UniProt Q96L34); settings: at 0.1 µM
T1 sequence (whole entry): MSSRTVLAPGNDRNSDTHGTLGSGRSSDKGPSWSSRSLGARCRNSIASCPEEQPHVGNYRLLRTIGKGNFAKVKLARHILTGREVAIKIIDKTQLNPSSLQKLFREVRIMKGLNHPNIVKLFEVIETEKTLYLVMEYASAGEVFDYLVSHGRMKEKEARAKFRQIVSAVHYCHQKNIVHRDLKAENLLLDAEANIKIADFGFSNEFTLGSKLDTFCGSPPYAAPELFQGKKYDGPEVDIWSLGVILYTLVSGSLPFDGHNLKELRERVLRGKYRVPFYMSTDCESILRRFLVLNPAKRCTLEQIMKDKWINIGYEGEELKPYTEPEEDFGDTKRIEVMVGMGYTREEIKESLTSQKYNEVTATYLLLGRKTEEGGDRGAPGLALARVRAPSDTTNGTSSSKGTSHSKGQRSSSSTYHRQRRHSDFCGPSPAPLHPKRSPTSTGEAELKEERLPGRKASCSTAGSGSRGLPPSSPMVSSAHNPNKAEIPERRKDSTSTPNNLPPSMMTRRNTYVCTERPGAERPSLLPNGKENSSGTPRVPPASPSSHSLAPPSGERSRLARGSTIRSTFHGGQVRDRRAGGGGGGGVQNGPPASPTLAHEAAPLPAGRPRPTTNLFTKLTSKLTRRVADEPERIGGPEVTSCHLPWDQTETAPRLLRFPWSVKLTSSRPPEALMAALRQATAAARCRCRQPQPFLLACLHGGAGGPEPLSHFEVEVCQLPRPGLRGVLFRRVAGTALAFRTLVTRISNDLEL

[3] = target: T1, MAP/microtubule affinity-regulating kinase 4 (Homo sapiens); settings: at 1 µM
[4] = target: Maternal embryonic leucine zipper kinase (Homo sapiens) (UniProt Q14680); settings: at 0.1 µM
Sequence of Maternal embryonic leucine zipper kinase (Homo sapiens) (Q14680 whole entry, looked up): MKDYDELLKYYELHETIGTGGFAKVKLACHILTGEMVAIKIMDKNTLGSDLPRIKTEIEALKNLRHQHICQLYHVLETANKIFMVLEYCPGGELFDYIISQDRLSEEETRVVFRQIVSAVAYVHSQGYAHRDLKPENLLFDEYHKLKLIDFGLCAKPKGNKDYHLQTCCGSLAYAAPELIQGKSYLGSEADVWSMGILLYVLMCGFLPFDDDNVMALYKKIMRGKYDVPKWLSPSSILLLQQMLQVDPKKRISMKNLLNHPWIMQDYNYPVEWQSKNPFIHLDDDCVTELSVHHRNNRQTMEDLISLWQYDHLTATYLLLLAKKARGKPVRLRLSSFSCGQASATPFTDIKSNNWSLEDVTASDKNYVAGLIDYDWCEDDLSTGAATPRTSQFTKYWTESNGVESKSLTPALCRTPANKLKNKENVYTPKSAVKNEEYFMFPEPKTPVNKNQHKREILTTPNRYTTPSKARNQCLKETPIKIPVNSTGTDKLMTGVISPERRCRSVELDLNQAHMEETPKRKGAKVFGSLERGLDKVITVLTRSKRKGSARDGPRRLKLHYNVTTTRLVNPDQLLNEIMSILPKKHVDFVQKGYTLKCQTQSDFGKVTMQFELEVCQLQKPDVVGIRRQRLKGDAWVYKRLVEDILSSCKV

[5] = target: Maternal embryonic leucine zipper kinase (Homo sapiens) (UniProt Q14680); settings: at 1 µM
[6] = target: MAP kinase-interacting serine/threonine-protein kinase 1 (Homo sapiens) (UniProt Q9BUB5); settings: at 0.1 µM
Sequence of MAP kinase-interacting serine/threonine-protein kinase 1 (Homo sapiens) (Q9BUB5 whole entry, looked up): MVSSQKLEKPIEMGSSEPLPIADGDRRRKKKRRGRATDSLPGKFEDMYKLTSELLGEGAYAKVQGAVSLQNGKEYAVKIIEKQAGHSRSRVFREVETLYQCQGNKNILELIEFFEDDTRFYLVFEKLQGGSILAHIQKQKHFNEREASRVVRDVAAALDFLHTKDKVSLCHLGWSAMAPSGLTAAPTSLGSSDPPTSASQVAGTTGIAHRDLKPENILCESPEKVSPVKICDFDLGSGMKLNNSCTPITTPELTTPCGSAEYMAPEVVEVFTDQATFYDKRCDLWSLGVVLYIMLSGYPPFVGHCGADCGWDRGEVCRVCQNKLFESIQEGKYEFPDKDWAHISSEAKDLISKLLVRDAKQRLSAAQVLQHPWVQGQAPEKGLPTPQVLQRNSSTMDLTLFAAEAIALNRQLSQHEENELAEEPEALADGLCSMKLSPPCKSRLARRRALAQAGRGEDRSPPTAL

[7] = target: MAP kinase-interacting serine/threonine-protein kinase 1 (Homo sapiens) (UniProt Q9BUB5); settings: at 1 µM
[8] = target: MAP kinase-interacting serine/threonine-protein kinase 2 (Homo sapiens) (UniProt Q9HBH9); settings: at 0.1 µM
Sequence of MAP kinase-interacting serine/threonine-protein kinase 2 (Homo sapiens) (Q9HBH9 whole entry, looked up): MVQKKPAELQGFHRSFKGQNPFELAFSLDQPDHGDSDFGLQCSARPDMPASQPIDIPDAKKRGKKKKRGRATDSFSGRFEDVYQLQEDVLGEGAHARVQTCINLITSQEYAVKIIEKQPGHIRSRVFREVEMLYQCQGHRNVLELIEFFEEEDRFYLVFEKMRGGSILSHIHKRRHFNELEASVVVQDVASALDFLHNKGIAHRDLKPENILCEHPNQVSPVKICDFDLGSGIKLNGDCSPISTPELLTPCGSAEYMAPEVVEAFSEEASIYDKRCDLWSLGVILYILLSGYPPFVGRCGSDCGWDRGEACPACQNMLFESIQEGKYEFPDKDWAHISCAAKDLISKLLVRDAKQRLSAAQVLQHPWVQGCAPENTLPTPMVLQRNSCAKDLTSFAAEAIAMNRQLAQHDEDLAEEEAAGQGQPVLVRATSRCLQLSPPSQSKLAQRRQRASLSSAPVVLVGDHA

[9] = target: MAP kinase-interacting serine/threonine-protein kinase 2 (Homo sapiens) (UniProt Q9HBH9); settings: at 1 µM
[10] = target: Serine/threonine-protein kinase MARK2 (Homo sapiens) (UniProt Q7KZI7); settings: at 0.1 µM
Sequence of Serine/threonine-protein kinase MARK2 (Homo sapiens) (Q7KZI7 whole entry, the tested form may be a part): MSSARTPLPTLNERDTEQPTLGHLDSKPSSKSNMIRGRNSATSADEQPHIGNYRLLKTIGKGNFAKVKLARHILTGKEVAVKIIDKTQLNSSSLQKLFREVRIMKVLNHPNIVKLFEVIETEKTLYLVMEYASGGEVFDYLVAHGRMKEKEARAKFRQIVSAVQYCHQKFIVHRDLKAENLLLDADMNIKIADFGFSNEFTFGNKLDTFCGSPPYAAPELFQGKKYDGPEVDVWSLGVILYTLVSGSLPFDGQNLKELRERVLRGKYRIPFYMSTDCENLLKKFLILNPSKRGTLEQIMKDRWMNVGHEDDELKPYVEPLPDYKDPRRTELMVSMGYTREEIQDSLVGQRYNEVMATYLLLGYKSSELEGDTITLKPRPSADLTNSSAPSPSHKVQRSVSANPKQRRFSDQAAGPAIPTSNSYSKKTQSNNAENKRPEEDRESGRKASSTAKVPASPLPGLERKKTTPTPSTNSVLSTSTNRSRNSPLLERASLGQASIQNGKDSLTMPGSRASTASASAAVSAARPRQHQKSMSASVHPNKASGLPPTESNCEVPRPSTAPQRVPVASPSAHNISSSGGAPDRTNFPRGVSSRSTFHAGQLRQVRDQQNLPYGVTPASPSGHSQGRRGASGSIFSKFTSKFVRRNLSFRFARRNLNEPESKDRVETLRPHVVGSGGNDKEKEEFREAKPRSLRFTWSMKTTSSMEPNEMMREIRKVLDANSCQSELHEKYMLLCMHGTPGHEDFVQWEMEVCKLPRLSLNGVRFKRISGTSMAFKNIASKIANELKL

[11] = target: Serine/threonine-protein kinase MARK2 (Homo sapiens) (UniProt Q7KZI7); settings: at 1 µM
[12] = target: PAS domain-containing serine/threonine-protein kinase (Homo sapiens) (UniProt Q96RG2); settings: at 0.1 µM
Sequence of PAS domain-containing serine/threonine-protein kinase (Homo sapiens) (Q96RG2 whole entry, the tested form may be a part, canonical isoform): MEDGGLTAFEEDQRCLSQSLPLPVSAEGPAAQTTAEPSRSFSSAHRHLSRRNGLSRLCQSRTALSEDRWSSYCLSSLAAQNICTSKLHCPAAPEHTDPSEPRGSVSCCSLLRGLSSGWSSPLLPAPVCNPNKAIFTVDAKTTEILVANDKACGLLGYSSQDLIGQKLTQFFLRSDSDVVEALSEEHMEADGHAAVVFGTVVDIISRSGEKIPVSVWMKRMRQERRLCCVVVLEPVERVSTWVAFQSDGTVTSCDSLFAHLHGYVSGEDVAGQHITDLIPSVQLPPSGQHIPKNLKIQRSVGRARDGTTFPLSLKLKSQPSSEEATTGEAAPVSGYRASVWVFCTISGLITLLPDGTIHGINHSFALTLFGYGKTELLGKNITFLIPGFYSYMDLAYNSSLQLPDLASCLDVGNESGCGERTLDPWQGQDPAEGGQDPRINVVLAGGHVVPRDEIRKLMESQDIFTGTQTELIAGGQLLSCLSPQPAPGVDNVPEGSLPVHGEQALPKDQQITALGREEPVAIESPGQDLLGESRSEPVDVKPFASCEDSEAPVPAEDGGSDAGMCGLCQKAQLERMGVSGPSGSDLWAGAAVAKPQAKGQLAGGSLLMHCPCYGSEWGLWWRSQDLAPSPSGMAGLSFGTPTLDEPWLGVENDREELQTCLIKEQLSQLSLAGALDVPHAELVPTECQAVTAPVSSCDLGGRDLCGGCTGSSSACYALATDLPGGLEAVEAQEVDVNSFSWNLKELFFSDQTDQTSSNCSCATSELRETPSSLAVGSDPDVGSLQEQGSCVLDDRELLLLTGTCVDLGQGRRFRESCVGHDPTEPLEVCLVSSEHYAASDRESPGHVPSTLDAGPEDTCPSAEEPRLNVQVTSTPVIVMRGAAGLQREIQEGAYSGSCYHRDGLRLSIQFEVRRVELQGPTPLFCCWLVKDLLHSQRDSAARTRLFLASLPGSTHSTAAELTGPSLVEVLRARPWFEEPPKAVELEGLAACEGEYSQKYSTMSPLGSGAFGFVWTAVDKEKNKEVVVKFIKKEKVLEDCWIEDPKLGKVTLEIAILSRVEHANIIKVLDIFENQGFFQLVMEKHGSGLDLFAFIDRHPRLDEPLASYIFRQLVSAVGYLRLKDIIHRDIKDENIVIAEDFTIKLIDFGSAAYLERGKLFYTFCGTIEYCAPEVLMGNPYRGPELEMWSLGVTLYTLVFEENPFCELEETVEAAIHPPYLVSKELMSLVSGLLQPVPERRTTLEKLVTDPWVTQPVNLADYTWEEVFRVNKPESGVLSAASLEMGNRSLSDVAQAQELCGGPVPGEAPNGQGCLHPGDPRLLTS

[13] = target: PAS domain-containing serine/threonine-protein kinase (Homo sapiens) (UniProt Q96RG2); settings: at 1 µM
[14] = target: Phosphorylase b kinase gamma catalytic chain, skeletal muscle/heart isoform (Homo sapiens) (UniProt Q16816); settings: at 0.1 µM
Sequence of Phosphorylase b kinase gamma catalytic chain, skeletal muscle/heart isoform (Homo sapiens) (Q16816 whole entry, looked up, canonical isoform): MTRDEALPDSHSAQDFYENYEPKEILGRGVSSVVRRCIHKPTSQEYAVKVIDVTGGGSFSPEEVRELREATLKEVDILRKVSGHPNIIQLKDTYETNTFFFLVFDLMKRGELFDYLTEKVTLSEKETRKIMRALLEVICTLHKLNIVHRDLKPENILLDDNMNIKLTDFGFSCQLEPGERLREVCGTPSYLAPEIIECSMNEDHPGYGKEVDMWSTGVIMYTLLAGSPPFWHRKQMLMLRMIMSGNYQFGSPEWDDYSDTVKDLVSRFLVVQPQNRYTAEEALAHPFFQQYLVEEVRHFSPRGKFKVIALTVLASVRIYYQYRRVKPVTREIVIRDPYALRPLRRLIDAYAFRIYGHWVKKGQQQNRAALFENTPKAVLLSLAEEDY

[15] = target: Phosphorylase b kinase gamma catalytic chain, skeletal muscle/heart isoform (Homo sapiens) (UniProt Q16816); settings: at 1 µM
[16] = target: T2, Phosphorylase b kinase gamma catalytic chain, liver/testis isoform (Homo sapiens) (UniProt P15735); settings: at 0.1 µM
T2 sequence (whole entry): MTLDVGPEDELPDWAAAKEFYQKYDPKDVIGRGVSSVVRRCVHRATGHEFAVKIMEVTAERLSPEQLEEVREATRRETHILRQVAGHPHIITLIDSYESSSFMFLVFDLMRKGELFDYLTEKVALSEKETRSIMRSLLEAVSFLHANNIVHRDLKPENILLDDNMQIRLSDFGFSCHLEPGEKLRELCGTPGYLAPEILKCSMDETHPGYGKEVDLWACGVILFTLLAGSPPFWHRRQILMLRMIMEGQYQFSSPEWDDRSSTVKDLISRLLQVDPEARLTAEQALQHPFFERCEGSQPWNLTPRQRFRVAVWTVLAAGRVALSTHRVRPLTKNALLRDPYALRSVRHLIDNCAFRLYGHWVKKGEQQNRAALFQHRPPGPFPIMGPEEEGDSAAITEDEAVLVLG

[17] = target: T2, Phosphorylase b kinase gamma catalytic chain, liver/testis isoform (Homo sapiens); settings: at 1 µM
[18] = target: Serine/threonine-protein kinase pim-1 (Homo sapiens) (UniProt P11309); settings: at 0.1 µM
[19] = target: Serine/threonine-protein kinase pim-1 (Homo sapiens) (UniProt P11309); settings: at 1 µM
[20] = target: Serine/threonine-protein kinase pim-2 (Homo sapiens) (UniProt Q9P1W9); settings: at 0.1 µM;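 further: reported value is the mean percent inhibition of PIM2, measured in the GSK PKIS kinase inhibitor set screen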

Sequence of MAP/microtubule affinity-regulating kinase 3 (Homo sapiens) (P27448 whole entry, looked up): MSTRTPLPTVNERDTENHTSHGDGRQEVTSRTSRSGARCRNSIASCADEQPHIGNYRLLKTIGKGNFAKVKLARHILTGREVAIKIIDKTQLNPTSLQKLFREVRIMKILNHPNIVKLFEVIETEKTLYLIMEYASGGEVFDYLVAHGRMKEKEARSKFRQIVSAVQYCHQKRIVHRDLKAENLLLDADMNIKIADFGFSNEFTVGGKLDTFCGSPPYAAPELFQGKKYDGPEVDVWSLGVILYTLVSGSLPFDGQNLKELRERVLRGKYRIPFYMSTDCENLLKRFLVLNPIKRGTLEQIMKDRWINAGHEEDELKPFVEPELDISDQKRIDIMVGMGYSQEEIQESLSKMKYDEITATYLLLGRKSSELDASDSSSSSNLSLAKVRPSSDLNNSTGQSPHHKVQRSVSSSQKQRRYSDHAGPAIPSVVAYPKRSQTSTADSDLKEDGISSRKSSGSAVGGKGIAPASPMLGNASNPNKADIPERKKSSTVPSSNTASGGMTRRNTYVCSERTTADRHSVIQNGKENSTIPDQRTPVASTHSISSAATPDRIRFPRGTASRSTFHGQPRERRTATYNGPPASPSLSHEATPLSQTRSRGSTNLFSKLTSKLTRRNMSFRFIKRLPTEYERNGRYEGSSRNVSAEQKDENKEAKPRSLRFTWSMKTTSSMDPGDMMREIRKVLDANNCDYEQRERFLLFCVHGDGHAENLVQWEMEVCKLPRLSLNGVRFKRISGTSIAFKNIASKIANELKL

SMILES | inhibition [1] | inhibition [2] | inhibition [3] | inhibition [4] | inhibition [5] | inhibition [6] | inhibition [7] | inhibition [8] | inhibition [9] | inhibition [10] | inhibition [11] | inhibition [12] | inhibition [13] | inhibition [14] | inhibition [15] | inhibition [16] | inhibition [17] | inhibition [18] | inhibition [19] | inhibition [20]
CN1CCC(C(=O)Nc2n[nH]c3nc(-c4ccc(O)cc4)c(Br)cc23)CC1 | 2.99% and 3.23% | 2.14% and -0.03% | 4.18% and 0.65% | 3.6% and 2.34% | 11.7% and 8.84% | 55.1% and 58% | 77.6% and 84.9% | 6.5% and 5.49% | 36.9% and 34.7% | 1.43% and -2.51% | 2.87% and -0.48% | 0.12% and 1.36% | 1.4% and -0.48% | 7.58% and -0.16% | 16.1% and 3.32% | 4.67% and 1.73% | 9.01% and 2.52% | 5.3% and 6.07% | 34.8% and 33.4% | -0.97% and 1.73%
NS(=O)(=O)c1ccc(N/N=C2\C(=O)Nc3cccc(CCc4ccncc4)c32)cc1 | 3.11% | 2.47% | 4.28% | 4.76% | 34.7% | 1.05% | 0.27% | 0.14% | 1.83% | 0.98% | 4.73% | 1.68% | 1% | 4.94% | 11.7% | 0.33% | -0.92% | 0.54% | 1.13% | 0.11%
Fc1cccc(COc2ccc(Nc3ncncc3C#Cc3ccccc3)cc2Cl)c1 | 4.26% | 0.48% | 1.07% | 3.34% | 4.69% | 3.32% | 11.8% | 2.53% | 6.84% | 0.96% | 1.05% | 0.76% | 1.64% | 3.8% | 5.87% | 5.59% | 8.15% | 0.46% | 1.07% | 0.52%
Cc1nnc(-c2cccc(-c3ccc(C(=O)NCC4CC4)cc3)c2)o1 | 7.47% | 1.79% | 2.85% | 0.44% | 6.34% | 4.66% | 6.32% | 2.35% | 6.05% | 0.64% | 1.69% | 0.89% | 0.76% | 3.57% | 5.91% | 7.39% | 7.38% | -0.37% | 1.97% | 0.91%
COc1cc2c(cc1Nc1nc(Nc3cccc(F)c3C(N)=O)c3cc[nH]c3n1)N(C(=O)CN1CCN(C(C)C)CC1)CC2 | 3.29% | 0.59% | 2.06% | 2.86% | 18.4% | 1.4% | 1.42% | 1.33% | 4.51% | 0.26% | 3.63% | -0.77% | -0.72% | 0.29% | 9.54% | 3.29% | 5.63% | 1.43% | 0.21% | -0.02%
FC(F)(F)CNc1nccc(-c2cnn3ncccc23)n1 | -0.26% | 1.01% | 0.89% | 5.66% | 27.5% | 4.07% | 20.6% | 2.55% | 26.4% | 0.47% | 2.13% | 1.06% | 0.79% | 3.02% | 6.43% | 3.98% | 4.36% | 0.08% | 3.03% | -0.09%
COc1cc(Nc2ncc(-c3ccccc3)o2)cc(OC)c1 | 2.48% | 1.86% | 3.56% | 4.58% | 5.97% | 3.84% | 10.8% | 1.3% | 12.4% | -1.15% | 2.52% | -1.02% | -0.79% | 5.83% | 14.1% | 4.54% | 5.45% | 1.14% | 1.63% | 0.58%
Cc1cc(O)cc(C)c1/C=C/c1cncc(C(N)=O)c1 | 3.59% | 0.98% | 1.6% | 3.07% | 3.76% | 9.34% | 44.9% | 4.98% | 37.8% | 0.97% | 1.96% | 0.45% | -0.18% | 3.36% | 2.58% | 2.43% | 0.42% | 0.11% | 0.65% | 0.8%
CCS(=O)(=O)c1ccc(OC)c(Nc2ncc(-c3cccc(F)c3)o2)c1 | 2.56% | 2.11% | 2.65% | 7% | 15.4% | 3.79% | 19.5% | 1.15% | 12.2% | 2.49% | 2.64% | -0.05% | -0.06% | 6.05% | 24.7% | 6.86% | 8.13% | 1.98% | 4.66% | -0.96%
COC(=O)Nc1nc2cc(Oc3ccc(NC(=O)Nc4ccccc4)cc3)ccc2[nH]1 | 2.58% | 1.19% | 0.89% | 0.33% | 2.1% | 3% | 6.54% | 1.92% | 4.02% | 0.31% | -0.9% | 0.34% | 1.02% | 4.15% | 5.64% | 4.43% | 6.25% | -0.24% | 0.02% | 0.15%
COc1c(C(N)=O)cc(-c2ccc(Cl)cc2)cc1-c1ccc(S(N)(=O)=O)cc1 | 2.07% | 0.45% | 1.37% | 6.28% | 14.6% | 3.66% | 11.2% | 2.02% | 5.44% | 1.8% | 1.57% | -2.39% | -1.49% | 0.45% | 3.12% | 3.72% | 5.17% | 1.83% | 2.23% | -0.64%
CCS(=O)(=O)c1ccc(OC)c(Nc2ncc(-c3cccc(C(C)=O)c3)o2)c1 | 10.1% | 0.67% | 1.52% | 2.17% | 7.46% | 3.04% | 12.2% | 2.96% | 6.18% | -1.1% | -4.12% | 0.37% | 2.34% | 1.7% | 10.4% | 3.37% | 6.45% | 0.82% | 1.66% | -0.72%
CNC(=O)c1sc(-n2cnc3cc(OC)c(OC)cc32)cc1OCc1ccccc1C(F)(F)F | 3.64% | 2.02% | 3.13% | 2.63% | 2% | 3.25% | 4.03% | 0.55% | 2.13% | -0.7% | 1.67% | 0.35% | 0.79% | 4.21% | 3.69% | 5.8% | 5.01% | -0.73% | -0.07% | 0.37%
